Results: PubChem BioAssay (NCI)
Compounds without any hit were thinned out: in the full panel of roughly 83,000, 20% have a hit.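 A percent growth of 40 corresponds to 60% growth inhibition; 0 means no net growth; -100 means all cells died. Active threshold: below 10.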 Active and inactive are the calls of the source.

Columns and labels:
Test in all cases: NCI-60 one-dose screen, 48 h (100 = growth as untreated, 0 = no growth, -100 = all killed)
Conditions in all cases: 10 µM unless noted
DU-145 prostate = system: DU-145 prostate
K-562 leukemia = system: K-562 leukemia
MALME-3M melanoma = system: MALME-3M melanoma
MDA-MB-231 breast = system: MDA-MB-231 breast
RXF 393 renal = system: RXF 393 renal
SF-268 CNS = system: SF-268 CNS
SF-295 CNS = system: SF-295 CNS
SF-539 CNS = system: SF-539 CNS
UACC-257 melanoma = system: UACC-257 melanoma
M14 melanoma = system: M14 melanoma
HCT-15 colon = system: HCT-15 colon
HT29 colon = system: HT29 colon
SNB-75 CNS = system: SNB-75 CNS
SNB-19 CNS = system: SNB-19 CNS
U251 CNS = system: U251 CNS
PC-3 prostate = system: PC-3 prostate
SK-MEL-5 melanoma = system: SK-MEL-5 melanoma
UACC-62 melanoma = system: UACC-62 melanoma
LOX IMVI melanoma = system: LOX IMVI melanoma
SK-MEL-28 melanoma = system: SK-MEL-28 melanoma

Measured: growth

CCN(CC)CCCC(Nc1c2ccc(Cl)cc2nc2ccc(OC)cc12)c1ccncc1 (stereo not given)
inactive: DU-145 prostate 70.6% | K-562 leukemia 32.6% | MALME-3M melanoma 76.7% | MDA-MB-231 breast 59.3% | RXF 393 renal 65.4% | SF-268 CNS 77.8% | SF-295 CNS 89.9% | SF-539 CNS 62.9% | UACC-257 melanoma 114% | M14 melanoma 113% | HCT-15 colon 54.8% | HT29 colon 43.7% | SNB-75 CNS 87% | SNB-19 CNS 81% | U251 CNS 79.3% | PC-3 prostate 66.6% | SK-MEL-5 melanoma 88.4% | UACC-62 melanoma 103% | LOX IMVI melanoma 63% | SK-MEL-28 melanoma 85.6%

Nc1ccc(Cl)c2c(=O)c3ccccc3[nH]c12
inactive: DU-145 prostate 94.1% | K-562 leukemia 83.5% | MALME-3M melanoma 109% | MDA-MB-231 breast 91.5% | RXF 393 renal 80.4% | SF-268 CNS 92.9% | SF-295 CNS 76.4% | SF-539 CNS 83.5% | UACC-257 melanoma 74.7% | M14 melanoma 91.1% | HCT-15 colon 83.1% | HT29 colon 100% | SNB-75 CNS 84.2% | SNB-19 CNS 88.5% | U251 CNS 92.2% | PC-3 prostate 76.6% | SK-MEL-5 melanoma 53.1% | UACC-62 melanoma 93.6% | LOX IMVI melanoma 71.4% | SK-MEL-28 melanoma 113%

CCCCCCCCCCCCCCCCCCOc1ccccc1CC(=O)OCC[N+]1(C)CCCCC1
inactive: DU-145 prostate 71.6% | K-562 leukemia 22.6% | MALME-3M melanoma 45.3% | MDA-MB-231 breast 10.3% | SF-268 CNS 43.5% | SF-295 CNS 73.6% | SF-539 CNS 68.6% | UACC-257 melanoma 80.6% | M14 melanoma 34.7% | HCT-15 colon 86.3% | HT29 colon 31.7% | SNB-75 CNS 46.3% | SNB-19 CNS 50.6% | U251 CNS 36.9% | UACC-62 melanoma 33.8% | SK-MEL-28 melanoma 62.5%
active: RXF 393 renal -3.91% | PC-3 prostate 3.03% | SK-MEL-5 melanoma -2.94% | LOX IMVI melanoma 1.71%

CNc1nc2ncc(-c3c(C)noc3C)cc2n1Cc1ccccc1
active: SNB-75 CNS 0.561%
inactive: DU-145 prostate 79.4% | K-562 leukemia 49.3% | MALME-3M melanoma 45.4% | MDA-MB-231 breast 50.3% | RXF 393 renal 54.1% | SF-268 CNS 80.7% | SF-295 CNS 57.4% | SF-539 CNS 41% | UACC-257 melanoma 42.3% | M14 melanoma 31.5% | HCT-15 colon 51.2% | HT29 colon 31.8% | SNB-19 CNS 59.3% | U251 CNS 61% | PC-3 prostate 32.2% | SK-MEL-5 melanoma 47.9% | UACC-62 melanoma 17% | LOX IMVI melanoma 32.5% | SK-MEL-28 melanoma 57.4%

O=C(Nc1ncc(Cc2ccccc2)s1)c1ccc2c(c1)OCCO2
active: K-562 leukemia 8.32% | SF-539 CNS -10.4% | HCT-15 colon 7.07% | HT29 colon 4.31% | SNB-75 CNS 9.1% | SK-MEL-5 melanoma -29.7%
inactive: DU-145 prostate 15.2% | MALME-3M melanoma 57.9% | MDA-MB-231 breast 39.2% | RXF 393 renal 10.2% | SF-268 CNS 43.2% | SF-295 CNS 11.9% | UACC-257 melanoma 45.1% | M14 melanoma 18.6% | SNB-19 CNS 35.4% | U251 CNS 14.2% | PC-3 prostate 27.1% | UACC-62 melanoma 33.6% | LOX IMVI melanoma 10.6% | SK-MEL-28 melanoma 66.3%

Oc1c(Cl)cc(Cl)c2ccc(CN3CCNCC3)nc12
inactive: DU-145 prostate 50.8% | K-562 leukemia 19% | MALME-3M melanoma 67.9% | MDA-MB-231 breast 59.3% | RXF 393 renal 60.3% | SF-268 CNS 39.9% | SF-295 CNS 39.4% | SF-539 CNS 58.3% | UACC-257 melanoma 70.9% | M14 melanoma 47.7% | HCT-15 colon 19.5% | HT29 colon 105% | SNB-75 CNS 45.9% | SNB-19 CNS 41.9% | U251 CNS 26.8% | PC-3 prostate 40.3% | SK-MEL-5 melanoma 42.8% | UACC-62 melanoma 33.3% | LOX IMVI melanoma 45.3% | SK-MEL-28 melanoma 62.3%

COc1cccc2cc(N(C)c3ncnc4ccccc34)ccc12
active: K-562 leukemia 9.92% | SF-539 CNS -28.5% | HT29 colon 2.77% | PC-3 prostate 5.88% | SK-MEL-5 melanoma -32.4%
inactive: DU-145 prostate 10.3% | MALME-3M melanoma 39.4% | MDA-MB-231 breast 31.3% | RXF 393 renal 25.9% | SF-268 CNS 30.2% | SF-295 CNS 11% | UACC-257 melanoma 25.3% | M14 melanoma 14.3% | HCT-15 colon 11.1% | SNB-75 CNS 34.8% | SNB-19 CNS 31.8% | U251 CNS 11% | UACC-62 melanoma 23.4% | LOX IMVI melanoma 15.5% | SK-MEL-28 melanoma 33.3%

C(CCCSC1=NCCN1)CCSC1=NCCN1
inactive: DU-145 prostate 109% | K-562 leukemia 116% | MALME-3M melanoma 104% | MDA-MB-231 breast 103% | RXF 393 renal 104% | SF-268 CNS 106% | SF-295 CNS 108% | SF-539 CNS 101% | UACC-257 melanoma 98.5% | M14 melanoma 99.3% | HCT-15 colon 102% | HT29 colon 95% | SNB-75 CNS 91.4% | SNB-19 CNS 114% | U251 CNS 98.2% | PC-3 prostate 64.7% | SK-MEL-5 melanoma 107% | UACC-62 melanoma 107% | LOX IMVI melanoma 99.1% | SK-MEL-28 melanoma 113%
